# According to publication PMC4336329 (PLoS ONE, 2015):
# The whole screen tested about 310,000 compounds, of which about 14,000 (4.5%) showed an effect of 50% or more. Effects have a minus sign here. This excerpt belongs to a sample that is enriched for strong results.
# Target: human ether-à-go-go-related gene (hERG) potassium channel (human, UniProt Q12809)
# Assay: primary screen, population patch clamp on CHO cells stably expressing hERG; higher = less effect of the substance
# 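Also: peak tail current of the secondary pulse compared with the same well before compound.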
# Sequence of human ether-à-go-go-related gene (hERG) potassium channel (Q12809 whole entry, looked up): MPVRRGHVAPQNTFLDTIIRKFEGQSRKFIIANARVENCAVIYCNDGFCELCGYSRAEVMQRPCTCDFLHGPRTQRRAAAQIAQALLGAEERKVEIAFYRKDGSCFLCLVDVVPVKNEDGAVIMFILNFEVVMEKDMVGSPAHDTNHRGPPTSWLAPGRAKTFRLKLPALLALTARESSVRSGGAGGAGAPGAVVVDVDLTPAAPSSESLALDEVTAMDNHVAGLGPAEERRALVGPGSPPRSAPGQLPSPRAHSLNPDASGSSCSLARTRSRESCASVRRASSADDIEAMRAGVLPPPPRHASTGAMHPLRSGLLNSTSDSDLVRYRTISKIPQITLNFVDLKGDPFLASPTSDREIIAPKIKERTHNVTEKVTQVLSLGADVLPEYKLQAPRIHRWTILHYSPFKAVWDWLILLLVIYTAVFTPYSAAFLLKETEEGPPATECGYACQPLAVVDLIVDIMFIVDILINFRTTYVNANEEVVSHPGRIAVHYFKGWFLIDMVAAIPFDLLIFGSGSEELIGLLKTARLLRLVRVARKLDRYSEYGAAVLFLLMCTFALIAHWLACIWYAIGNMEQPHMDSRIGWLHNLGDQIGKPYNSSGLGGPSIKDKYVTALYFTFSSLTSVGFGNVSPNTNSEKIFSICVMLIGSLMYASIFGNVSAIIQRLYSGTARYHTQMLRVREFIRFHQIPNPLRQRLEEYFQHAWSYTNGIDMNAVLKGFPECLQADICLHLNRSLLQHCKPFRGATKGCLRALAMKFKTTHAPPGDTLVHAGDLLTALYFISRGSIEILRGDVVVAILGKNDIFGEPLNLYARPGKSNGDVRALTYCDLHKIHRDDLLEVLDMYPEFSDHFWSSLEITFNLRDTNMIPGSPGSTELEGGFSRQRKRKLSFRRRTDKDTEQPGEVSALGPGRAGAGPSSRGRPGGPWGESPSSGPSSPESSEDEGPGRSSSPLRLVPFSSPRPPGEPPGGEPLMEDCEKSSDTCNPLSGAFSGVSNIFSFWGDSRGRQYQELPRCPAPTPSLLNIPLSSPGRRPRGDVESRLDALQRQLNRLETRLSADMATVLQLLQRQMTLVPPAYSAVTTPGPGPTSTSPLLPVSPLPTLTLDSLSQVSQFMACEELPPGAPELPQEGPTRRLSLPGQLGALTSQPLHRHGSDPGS
row,SMILES,"hERG current change (%, negative = inhibition) at 10uM [%]"
1,N#Cc1ccc(Oc2nc(Nc3ccc(F)cc3)nc(N3CCCC3)n2)cc1,1.63
2,Cc1ccc(CNC(=O)CCc2c(C)nc3c(c(C)nn3-c3ccc(C)cc3)c2C)cc1,10.1
3,COc1ccc(-c2cc(-c3ccc(F)cc3)nc(N3CCN(C)CC3)n2)cc1,-3.88
4,Cc1noc(C)c1COc1ccc(C(=O)Nc2ncccc2O)cc1,11.5
5,COC(=O)c1ccc(CN2CCCC(CCC(=O)NCc3ccc(C)o3)C2)cc1 (stereo not shown),-67.5
6,Cc1ccc(C(C)C)c(OCC(=O)N2CCN(CC(=O)N3CCOCC3)CC2)c1,1.81
7,C/C(=N\NC(=O)c1[nH]c2c([N+](=O)[O-])cc(C)cc2c1-c1ccccc1)c1cccnc1,6.67
8,CC1=NNC(=O)C1C(c1cccc(O)c1)C(C#N)C#N (stereo not shown),14.3
9,CC(C)Cn1c(N)c(C(=O)COC(=O)CCNS(=O)(=O)c2ccccc2)c(=O)n(C)c1=O,-48.4
10,O=C(NCc1nc2ccccc2[nH]1)C1=C[C@H](c2ccccc2)C[C@H](OCCCCO)O1,-36.3
11,O=S(=O)(NC1=NCCCCCC1)c1cccs1,3.19
12,CC(=O)c1ccc(S(=O)(=O)N2CCC3(CC2)CC(=O)c2ccccc2O3)cc1,-42.6
13,O=C(NCCN1C(=O)S/C(=C\c2cccs2)C1=O)c1ccc(=O)[nH]c1,-15.5
14,CCCC(=O)Nc1c(C(=O)OCC)oc2ccccc12,1.98
15,CN(C)c1ccc(N=C/C=C2\N(C)c3ccccc3C2(C)C)cc1,-82.8
16,COc1cccc(CN(C)C(=O)CNC(=O)c2ccc3c(c2)OCO3)c1OC,15.3
17,NS(=O)(=O)c1ccc(NC(=O)/C=C/c2ccccc2Cl)cc1,9.54
18,CC(=O)c1ccc(Nc2cc(C)nc3c(C)cc(C)cc23)cc1,-45.7
19,Cc1cc(C)n(-c2ccc(S(=O)(=O)N3CCOCC3)cc2[N+](=O)[O-])n1,-10.9
20,COc1ccccc1N1CCN(Cc2c(F)cccc2F)CC1,-18
21,CCN(CC)S(=O)(=O)c1ccc(Oc2ccc(S(=O)(=O)N(CC)CC)cc2)cc1,-22.7
22,CC12CCC(C(=O)NCCc3ccccc3)(OC1=O)C2(C)C (stereo not shown),9.83

row,SMILES,"hERG current change (%, negative = inhibition) at 10uM [%]"
1,Cc1ccc(-c2csc3nc[nH]c(=S)c23)cc1C,27.5
2,Cc1ccc(S(=O)(=O)N2CCN(c3ccccn3)CC2)cc1,4.96
3,Cc1cc(NC(=O)CSc2ncnc3c2cnn3-c2ccccc2)no1,-10.8
4,Cc1ccc(S(=O)(=O)N2CCN(C(=O)COC(=O)c3ccccc3Cl)CC2)c(C)c1,-12.5
5,CCOC(=O)C1CCN(C(=O)Cn2cnc3sc(C)c(S(=O)(=O)N4CCC(C)CC4)c3c2=O)CC1,-67.9
6,CCOC(=O)C1(CCOc2ccccc2)CCN(Cc2cccc(O)c2)CC1,-63.1
7,O=c1c2sccc2nc(SCc2cc(=O)n3cc(Cl)ccc3n2)n1Cc1ccccn1,-26.2
8,O=C(NC1CCCCCCC1)C1CCN(S(=O)(=O)N2CCCC2)CC1,-2.62
9,COc1cccc(NC(=O)C2CCCN(c3ncnc4c3nc3n4CCCCC3)C2)c1 (stereo not shown),-67.4
10,CN(C)C1(CNC(=O)Nc2ccc(Cl)c(Cl)c2)CCCCC1,-50.1
11,CCCCc1cc(=O)oc2cc(C)cc(OCC(=O)NCc3ccccn3)c12,-56.4
12,CCCNC(=O)N1c2ccccc2Sc2ccccc21,10.5
13,O=S1(=O)NC(=NCc2ccco2)c2ccccc21,2.66
14,CCOC(=O)N1CCN(c2c(-c3ccc(C)cc3)c(=O)c2=O)CC1,-29.7
15,CCCOc1ccc(CN(CCO)CCO)cc1[N+](=O)[O-].Cl,-54.2
16,COc1cc(OC)c(OC)cc1CN1CCCC(C(=O)c2sccc2C)C1 (stereo not shown),-63.4
17,Cc1ccc(S(=O)(=O)NC(C)c2ccccc2)cc1[N+](=O)[O-] (stereo not shown),9.16
18,CC1=CC(C)C2COC(c3ccc[n+](C)c3)C1C2C.[I-] (stereo not shown),14.3
19,O=C(NCCc1cccs1)C1CC(c2cccc([N+](=O)[O-])c2)=NO1 (stereo not shown),-23.5
20,COc1ccc(N2C(=O)CC(N3CCN(c4ccccc4OC)CC3)C2=O)cc1 (stereo not shown),6.7
21,COCCCNC(=S)Nc1ccc(OC(F)F)cc1C,7.74
22,FC(F)(F)c1cc(-c2ccccc2)nc2ncnn12,7.8

row,SMILES,"hERG current change (%, negative = inhibition) at 10uM [%]"
1,CCOc1ccc(C(=O)NCC(=O)N2CCN(c3ccc(C(F)(F)F)cn3)CC2)cc1,-7.32
2,Cc1c(C(=O)Nc2ccc3c4c(cccc24)CC3)cccc1[N+](=O)[O-],9.1
3,O=C(CC1C(=O)NCCN1Cc1cccc(Oc2ccccc2)c1)NCCc1cscn1 (stereo not shown),8.01
4,O=C(CN1C(=O)NC(Cc2c[nH]c3ccccc23)C1=O)Nc1ccc(F)c(F)c1F (stereo not shown),-5.36
5,Fc1ccc(-c2nnn(Cc3nc4ccccc4s3)n2)cc1,-11.2
6,CN1CCN(/N=C/c2ccc(-c3ccc([N+](=O)[O-])cc3Cl)o2)CC1,-46.2
7,CC(=O)N1CCN(c2ccc(Oc3ccc([N+](=O)[O-])c(C(F)(F)F)c3)cc2)CC1,-59.9
8,Cc1ccccc1-c1nc(CN2CCC(C(=O)NC3CC3)CC2)c(C)o1,-33
9,O=C(c1cccc(Oc2ccc([N+](=O)[O-])cc2)c1)N1CCOCC1,-34.3
10,CCCCCSc1cc(OC)c(CCN)cc1OC.O=C(O)/C=C\C(=O)O,-35.9
11,COc1ccc(N2C(=O)NC(=O)C(CCc3ccncc3)(CCc3ccncc3)C2=O)cc1,-23.6
12,CCOC(=O)N1CCN(CC(O)COCc2ccccc2)CC1.Cl (stereo not shown),-4.06
13,CCCC[C@H](CN[C@@H](CNC)[C@H](C)CC)NCCC12CCC(CC1)C2,10.4
14,CC(C)c1ccc(NC(=O)c2ccc(Br)o2)cc1,3.82
15,Br.O=C(CN1CCSC1=NCc1ccccc1)c1ccc(Cl)c(Cl)c1,-17.7
16,CCNS(=O)(=O)c1ccc(CCC(=O)NCc2ccccc2)cc1,-19.6
17,N#Cc1cccnc1N1CCN(C(=O)c2ccc3c(c2)S(=O)(=O)c2ccccc2C3=O)CC1,-22.7
18,CCOC(=O)c1c(NC(=O)CN2CCN(C)CC2)sc(C(=O)Nc2ccccc2)c1C,-58.9
19,Cc1ccccc1OCC(O)CN1CCN(CC(O)COc2ccccc2C)C(C)C1.O=C(O)C(=O)O (stereo not shown),-70.8
20,CCc1cc(C(=O)N2CCCC(CNC(=O)c3ccc(-c4ccccc4)cc3)C2)no1 (stereo not shown),-58.1
21,CC(=O)n1cc(N(C(=O)CCl)c2ccc(C)cc2)c2ccccc21,-5.35
22,COc1ccc(CNC(=O)COc2ccc(F)cc2)cc1,2.33

row,SMILES,"hERG current change (%, negative = inhibition) at 10uM [%]"
1,CN(C)/C=C(/C(=O)c1ccc(Cl)c(Cl)c1)c1nnnn1-c1ccccc1,9.85
2,CN(C)CCCNc1oc(-c2ccccc2Cl)nc1S(=O)(=O)c1ccccc1,-43.3
3,Cc1ccccc1OCC(=O)N/N=C/c1cccn1C,7.04
4,CN(CC(CC(=O)Nc1nncs1)c1ccccc1)S(=O)(=O)c1ccc(Br)cc1 (stereo not shown),-55.4
5,COc1ccc(CCNS(=O)(=O)c2ccc(S(=O)(=O)N3CCCC3)cc2)cc1OC,-6.61
6,Cc1cccc2cc(CN(Cc3ccccc3)C(=O)N(C)C)c(=O)[nH]c12,-11.5
7,CN=C(NC(=O)Nc1c(C)cccc1C)NC(=O)Nc1c(C)cccc1C,3.97
8,CCN1CCN(C(=O)Nc2cc(Cl)ccc2OC)CC1,2.98
9,COc1ccc(S(=O)(=O)N(C)CC(=O)N2CCN(c3ccc(F)cc3)CC2)cc1OC,-44
10,CCCCN(C)CCNC(=S)Nc1ccc2nc(N3CCN(CC)CC3)cc(C)c2c1,2.83
11,CCOC(=O)COc1coc(CN2CCN(c3ccccc3)CC2)cc1=O,9.43
12,O=C(CSc1nc2nn(-c3ccccc3)c(=O)c-2c2n1CCCCC2)NCCCc1ccccc1,-63.1
13,C=CCN(c1ccccc1)S(=O)(=O)c1ccc2c(c1)NC(=O)C(C)C(=O)N2 (stereo not shown),-4.47
14,O=C(NC1CCCCCC1)C1CCN(S(=O)(=O)c2ccc(F)cc2)CC1,0.579
15,CCc1ccccc1NC(=S)N(CCCN1CCN(C)CC1)Cc1cccs1,-46
16,CCN1/C(=C\C=C\C2=[N+](CC)c3ccccc3C2(C)C)C(C)(C)c2ccccc21.[O-][Cl+3]([O-])([O-])[O-],-96.7
17,COc1cc(NC(=O)CSc2nnc3ccc(-c4cccnc4)nn23)cc(OC)c1,-9.05
18,NC(=O)c1ccc(NC(=O)CSc2nnc(-c3ccc4c(c3)OCO4)o2)cc1,2.05
19,O=C(NC1CCOCC1)C1CCC(=O)N(Cc2cccc(C(F)(F)F)c2)C1 (stereo not shown),13.7
